Source: PubChem
JMJD2A Tudor = qHTS Assay for Inhibitors of JMJD2A-Tudor Domain | AlphaScreen JMJD2A-Tudor / H3K4me3 peptide binding | Potency, µM (titrated, usually from 114 µM), without a hit: at the top dose activity change, negative = inhibition, hits mostly inhibitors | 390,000 compounds, 4.4% hits | Lysine-specific demethylase 4A (Homo sapiens), O75164; further: on the % scale 0 is the no-effect control and ±100 the full control effect; nearly all actives have a fitted effect of over 50% in size
G9a inh = qHTS Assay for Inhibitors of Histone Lysine Methyltransferase G9a; Histone-lysine N-methyltransferase EHMT2 (Homo sapiens), Q96KQ7; G9a H3K9 monomethylation, AlphaScreen, 2 h; Potency, µM (doses to about 102 µM), for the others: top-dose activity, negative = inhibition, usual class: inhibitors; 350,000 compounds, 8.8% hits; AID 504332, 2011; further: on the % scale 0 is the no-effect control and ±100 the full control effect; nearly all actives have a fitted effect of over 75% in size
Target sequence (Q96KQ7 913-1193 limits assumed): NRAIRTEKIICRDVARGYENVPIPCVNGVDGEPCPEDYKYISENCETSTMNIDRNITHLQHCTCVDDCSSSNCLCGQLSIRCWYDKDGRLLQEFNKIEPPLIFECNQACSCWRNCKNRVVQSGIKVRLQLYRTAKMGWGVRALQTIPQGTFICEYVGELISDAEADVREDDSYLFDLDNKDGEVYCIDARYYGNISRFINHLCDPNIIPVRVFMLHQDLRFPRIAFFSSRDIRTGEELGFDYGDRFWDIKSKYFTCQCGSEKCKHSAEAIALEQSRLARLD
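AlphaScreen detection with an anti-monomethyl H3K9 antibody quantified product after a 2 h room-temperature reaction containing 500 nM biotinylated H3K9 peptide, 20 µM SAM and 20 nM enzyme, which had been preincubated 15 min with compound.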
L3MBTL1 block = qHTS Assay for the Inhibitors of L3MBTL1; Lethal(3)malignant brain tumor-like protein 1 (Homo sapiens), Q9Y468; AlphaScreen L3MBTL1–H3K9me1 peptide binding; Potency, µM (highest dose often 57.1 µM), for the others: at the top dose activity, negative = inhibition, usual class: inhibitors; 230,000 compounds, 0.66% hits; further: on the % scale 0 is the no-effect control and ±100 the full control effect; nearly all actives have a fitted effect of over 60% in size
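Displacement of a biotinylated histone H3(1-15) peptide monomethylated at Lys9 (75 nM) from L3MBTL1 (50 nM) was measured by AlphaScreen after a 30 min room-temperature compound incubation; cefsulodin titration served as intraplate control.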
HP1b binding inh = HTS for Inhibitors of HP1-beta Chromodomain Interactions with Methylated Histone Tails | Chromobox protein homolog 1 (Homo sapiens), P83916 | AlphaScreen HP1-beta / biotin-H3K9me3 peptide binding | Potency, µM (top dose mostly 114 µM), for inactives: top-dose activity change, negative = inhibition, usual class: inhibitors | 390,000 compounds, 0.56% hits; further: nearly all actives have a fitted effect of over 70% in size
Target sequence (P83916 whole entry, looked up): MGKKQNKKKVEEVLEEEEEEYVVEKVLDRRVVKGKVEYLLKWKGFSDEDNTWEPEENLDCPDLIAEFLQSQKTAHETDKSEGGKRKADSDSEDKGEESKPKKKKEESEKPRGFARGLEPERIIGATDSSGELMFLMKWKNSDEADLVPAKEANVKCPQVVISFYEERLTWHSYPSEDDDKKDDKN
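HP1-beta protein (50 nM final) preincubated 30 min at room temperature with biotinylated H3(1-18)K9me3 peptide (50 nM) in PBS pH 7.4, 0.01% Tween-20, then compound added for 30 min. AlphaScreen streptavidin donor/nickel chelate acceptor beads (10 ug/mL final), 30 min dark, luminescence read.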
BAZ2B block = qHTS Assay for Inhibitors of BAZ2B | 360,000 compounds, 4.4% hits | Potency, µM (series often up to 114 µM), for the others: top-dose activity change, negative = inhibition, usual class: inhibitors | AlphaScreen BAZ2B-H3K14Ac peptide displacement; further: on the % scale 0 is the no-effect control and ±100 the full control effect; nearly all actives have a fitted effect of over 60% in size
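Compounds, titrated to a top concentration of 110 uM, were incubated 30 min at room temperature with preformed BAZ2B/acetyl-K14 H3 peptide complex (50 nM each). Proximity signal was measured by AlphaScreen after 20 min with beads.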
Starred values were filed as active, the others as inactive; ? = inconclusive; · = no result given; ! = not active in a repeat; [ ] = another dose, or the depositor's remark. In the library only some 11% were active in any assay of this set; here they are far more common. The call rests on the fitted dose curve; in most records, active means well fitted inhibition curve with a large enough effect; inconclusive means small, poorly fitted or top-dose-only effect; inactive means no such curve, though single readings can be large or run the other way. Potency means the concentration at half of the fitted maximal effect.

SMILES	JMJD2A Tudor	G9a inh	L3MBTL1 block	HP1b binding inh	BAZ2B block
COc1cccc(/C=N/NC(=O)C(C)n2nnc3ccccc32)c1 (stereo not given)	45µM*	5%[59 µM]	2%	8%	2%
O=S(=O)(Nc1cccnc1)c1ccccc1	50µM*!	14%[59 µM]	·	19%	-15%
Cc1ccc(C2=NN(CC(=O)NCCc3ccc(Cl)cc3)C(=O)CC2)cc1	-29%	-8%[59 µM]	·	59%	28%
CCOC(=O)C1=C(CSc2nc(-c3ccccc3)ccc2C#N)OC(N)=C(C#N)C1c1ccc(OC)cc1 (stereo not given)	-34%	32µM*	-4%	23%	3%[57.1 µM]
CN(Cc1ccco1)c1ncncc1-c1ccc2c(c1)OCO2	·	-3%[0.501 µM]	·	·	·
Cn1c(CNS(=O)(=O)c2ccc(Br)cc2)n[nH]c1=S	7.9µM*	22µM*	7%	12%	5%
CCCCn1c(N)c(N(CC(C)C)C(=O)C2CCN(C(=O)c3ccc(Cl)cc3)CC2)c(=O)[nH]c1=O	-5%	?	5%	48%	-2%
COc1cccc(N2CC(C(=O)Nc3nnc(SCC(=O)c4ccccc4)s3)CC2=O)c1 (stereo not given)	-13%	-22%	-11%	13%	6%
COc1ccc(C2=Nn3c(nnc3-c3ccncc3)SC2)cc1	-8%	?	·	27%	6%
COc1ccccc1/C=N\Nc1ccccc1[N+](=O)[O-]	8.9µM*	7.9µM*	-27%	13µM*	3.2µM*
CCOC(=O)c1c(NC(=O)c2ccc(C)c(C)c2)sc2c1CCCCC2	15%	16%[59 µM]	·	49%	9%
CCn1c(C(=O)NCc2ccc(C)cc2)cc2sc(Cl)cc21	5%	19%[59 µM]	·	56%	9%
CC(C)C(=O)Nc1cccc2nsnc12	-12%	-5%	7%	32%	2%
NC(=O)[C@@H]1CC2(CC(c3cccc(NC(=O)[C@H]4CCC(=O)N4)c3)=NO2)CN1C(=O)COc1ccc(Cl)cc1 (stereo not given in full)	?	?	·	5%	79µM*
COc1ccc(-c2csc(CCN3N=C(C)CC3=O)n2)cc1	?	32µM*	·	2%	40µM*
CCc1cc(CNC(=O)CC2C(=O)NCCN2Cc2c(F)cccc2Cl)on1 (stereo not given)	-9%	11%	-4%	-4%	-19%
CC(=NNC(=S)N1CCN(C2CCCCCC2)CC1)c1ccccn1	18µM*	·	·	?	·
C/C(=N\NC(=O)c1cccc(S(=O)(=O)N2CCOCC2)c1)c1ccc(C#N)cc1	-15%	40µM*	·	14%	?
CCn1c(NC(=O)c2ccc(F)cc2)c2ccccc2nc1=O	-12%	5%[59 µM]	0%	33%	-6%
COc1ccccc1/C=C/c1nc(C#N)c(N2CCCCCC2)o1	-25%	?	·	-13%	?
CCc1ccc(CNC(=O)Cn2nc(C)c3c(C)n(-c4ccc(C)cc4)nc3c2=O)cc1	-7%	3%[59 µM]	·	42%	-4%
Cc1ccc(Cn2c(SCC(=O)NCc3ccccc3Cl)nc3ccsc3c2=O)cc1	-16%	-8%[59 µM]	·	20%	-10%
O=c1[nH]c(-c2ccc(F)cc2)nc2c1sc(=S)n2-c1ccccc1	?	40µM*	7%	18%	50µM*
COC(=O)c1ccc(SCC(=O)NC2CCCC2)c([N+](=O)[O-])c1	-3%	0%[59 µM]	6%	18%	-4%
O=S(=O)(NCc1cn2ccccc2n1)c1ccccc1F	-22%	2%	·	12%	-20%
SMILES	JMJD2A Tudor	G9a inh	L3MBTL1 block	HP1b binding inh	BAZ2B block
Cc1nn(C)c2c1c(C(F)(F)F)cc(=O)n2C(C)C(=O)N1CCN(c2ccccc2)CC1 (stereo not given)	-29%	-9%[59 µM]	·	54%	-12%
COc1cccc(C2C3=C(Nc4[nH]n(-c5ccccc5)c(=O)c42)c2ccccc2C3=O)c1 (stereo not given)	·	10µM*	-14%	·	?
O=C(CN1CCN(c2ccc(F)cc2)CC1)c1ccc(O)cc1O	-24%	79µM*	·	4%[57 µM]	?
Cn1c(=O)c(C(=O)COC(=O)c2cc(-c3ccccc3)nc3ccccc23)c(N)n(Cc2ccccc2)c1=O	·	79µM*	-2%	·	?
Clc1cccc(CSc2nnc([C@@H]3CCCN3)o2)c1	-19%[57.1 µM]	16%[0.501 µM]	-7%	63%	79µM*
C=CCn1c(=N)n(CC(=O)c2cccc([N+](=O)[O-])c2)c2ccccc21	-16%	·	-12%	8%	?
O=c1cc(-c2ccc(O)cc2)oc2cc(O)c([C@@H]3O[C@H](CO)[C@@H](O)[C@H](O)[C@H]3O)c(O)c12	-23%	·	0%	35%	·
Cn1cccc1/C=C1\SC(=S)N(NC(=O)c2ccc(F)cc2)C1=O	?	9%	?	-38%	35µM*
O=S(=O)(Nc1ccc(N2CCOCC2)cc1)c1cc(Cl)ccc1Cl	?	45µM*	·	-6%	-31%
CCOc1ccc(NC(=O)c2ccc(NC(=O)N3CCSc4ncccc43)cc2)cc1	12%	-3%[59 µM]	·	28%	-2%
C/C(=N\Nc1ccc(S(=O)(=O)N2CCOCC2)cc1[N+](=O)[O-])C(C)C	45µM*	?	-6%	?	·
S=c1nc(-c2ccccc2Br)[nH][nH]1	0.79µM*	0.79µM*	-16%	?	12%
CCN(CC)CCOc1cc2c(nn1)Oc1ccccc1N2C	?	50µM*	3%	7%	?
O=C1C=CC(=O)N1	-35%	2µM*	-1%	?	11%
CN(N)c1ccc2c(C(F)(F)F)cc(C(F)(F)F)nc2n1	?	35%	·	-15%	?
COc1cccc(-n2c(=O)c3ccccc3n3c(=S)[nH]nc23)c1	11µM*	1.6µM*	·	-2%	-20%
Cc1cc(Cl)ccc1NC(=O)C1CCN(c2nnc(-n3c(C)ccc3C)s2)CC1	-12%	11%[59 µM]	·	20%	-3%
Cc1c(C)n(C)c2ccc(C(=O)NCCCN3CCN(c4ccc(F)cc4)CC3)cc12	56µM*	40µM*	·	?	35µM*
COc1ccc(-n2nc(C(=O)NCCc3ccc(OC)c(OC)c3)c3c4ccccc4n(C)c3c2=O)cc1	-8%	-34%[59 µM]	·	44%	·
COc1ccc2ccccc2c1CNC(=O)CC1C(=O)NCCN1CC(C)C (stereo not given)	-20%	45µM*	-1%	16%[57 µM]	-8%
O=C(Nc1ccc2oc(-c3ccncc3)nc2c1)c1ccc(F)cc1	?	82%	·	143%	50µM*
N#Cc1ccccc1S(=O)(=O)N1CCN(C(=O)CCc2ccccc2)CC1	-8%	4%[0.501 µM]	8%	24%	6%
